From PubChem BioAssay (NCATS)
Records with an inconclusive call do not appear. Where a call stands in place of a potency, no number is given. Activity calls are given as the source filed them. The call rests on the fitted dose curve; in most records, active means well fitted inhibition curve with a large enough effect; inconclusive means small, poorly fitted or top-dose-only effect; inactive means flat fitted curve, though single readings scatter.

target: Phospholipid hydroperoxide glutathione peroxidase GPX4 (Homo sapiens) (UniProt P36969); assay: Primary qHTS Assay for Inhibitors of Recombinant Selenoprotein Glutathione Peroxidase 4 (GPX4) (AID 1845192); settings: recombinant GPX4, GR-coupled NADPH fluorescence, 15 min; series mostly up to 27.8 µM; further: nearly all actives have a fitted effect of over 65% in size
Sequence (P36969 whole entry, looked up): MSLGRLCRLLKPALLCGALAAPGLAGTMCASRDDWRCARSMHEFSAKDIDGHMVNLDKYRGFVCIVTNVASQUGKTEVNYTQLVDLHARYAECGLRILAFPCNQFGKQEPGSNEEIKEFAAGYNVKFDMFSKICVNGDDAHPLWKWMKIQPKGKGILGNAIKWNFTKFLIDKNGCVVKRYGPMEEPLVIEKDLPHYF
Method in brief: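 NADPH consumption, followed by fluorescence at 340/450 nm between 0 and 15 min, reports GPX4 activity via coupled glutathione reductase (100 nM). Enzyme 200 nM was pre-exposed to compound 30 min; 0.5 mM cumene hydroperoxide and 1 mM GSH served as substrates.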

SMILES	Potency
CC(C)=CCC/C(C)=C/CO[C@@H]1O[C@H](CO[C@@H]2OC[C@](O)(CO)[C@H]2O)[C@@H](O)[C@H](O)[C@H]1O	inactive
CN1CCN(C2=Nc3ccccc3Nc3ccc(O)cc32)CC1	inactive
COC(=O)C1=CO[C@@H](O[C@@H]2O[C@H](CO)[C@@H](O)[C@H](O)[C@H]2O)[C@H]2[C@@H]1[C@H](O)C[C@]2(C)O	inactive
CC1=C2C(=O)C=C(CO[C@@H]3O[C@H](CO)[C@@H](O)[C@H](O)[C@H]3O)[C@@H]2[C@H]2OC(=O)[C@H](C)[C@@H]2CC1	inactive
COc1cc(CO)ccc1O[C@@H]1O[C@H](CO)[C@@H](O)[C@H](O)[C@H]1O	inactive
O=C1OC(c2ccc(O)cc2)C(O)=C1Cc1ccccc1 (stereo unspecified)	inactive
C/C=C(\C)C(=O)OCC1OC(OC2OC(CO)C(O)C(O)C2O)C(O)C(O)C1O (stereo unspecified)	inactive
O=C(/C=C/c1ccc(O)cc1)OC[C@H]1O[C@H](O[C@@]2(CO)O[C@@H](CO)[C@H](O)[C@H]2O)[C@H](O)[C@@H](O)[C@@H]1O	inactive
O=C(C[C@@H]1C(C(=O)O)=CO[C@@H](O[C@@H]2O[C@H](CO)[C@@H](O)[C@H](O)[C@H]2O)/C1=C\CO)OCCc1ccc(O)cc1	inactive
C=C(C)C(O)COc1ccc(CC(=O)O)cc1 (stereo unspecified)	inactive
NC(N)=NCCC[C@H](NC(=O)c1sccc1NS(=O)(=O)c1cccc2nsnc12)C(=O)O	inactive
C[C@@]12CC3(S(=O)(=O)O)OC(O1)[C@]1(COC(=O)c4ccccc4)[C@H]3C[C@]21O[C@@H]1O[C@H](CO)[C@@H](O)[C@H](O)[C@H]1O	inactive
C/C=C/C=C/C(O)=C1/C(=O)[C@]2(C)C3/C(=C(O)/C=C/C=C/C)C(=O)C4(C)C1[C@]1(C)O[C@@]4(O)[C@@]3(C)O[C@@]12O	inactive
C[C@@H]1O[C@@H](O[C@@H]2[C@@H](O)[C@H](O[C@@H]3[C@@H](O)[C@@H](O)[C@H](O[C@H]4[C@H](OC(=O)[C@]56CCC(C)(C)C[C@H]5C5=CCC7[C@@]8(C)C[C@H](O)[C@H](O[C@@H]9O[C@H](C(=O)O)[C@@H](O)[C@H](O)[C@H]9O)[C@@](C)(CO)C8[C@H](O)C[C@@]7(C)[C@]5(C)C[C@H]6O)O[C@@H](CO)[C@@H]4O)O[C@H]3C)OC[C@H]2O)[C@H](O)[C@H](O)[C@H]1O (stereo partly specified)	inactive
O=C(C[C@@H]1C(C(=O)O)=CO[C@@H](O[C@@H]2O[C@H](CO)[C@@H](O)[C@H](O)[C@H]2O)/C1=C\CO)OCCc1ccc(O)c(O)c1	inactive
Nc1c(-c2ccccc2)nc(Cl)c2c(O)n[nH]c(=O)c12	inactive
NC1Nc2ccccc2C1(N)CC1NC(=O)C(Cc2ccccc2)NC(=O)C(Cc2ccccc2)NC1=O (stereo unspecified)	inactive
C=C[C@H]1[C@H](O[C@@H]2O[C@H](CO)[C@@H](O)[C@H](O)[C@H]2O)OC=C2C(=O)N3Cc4c([nH]c5ccccc5c4=O)[C@@H]3C[C@H]21	inactive
O=C(c1ccc(Cl)c([N+](=O)[O-])c1)N1CCN(c2ccccc2F)CC1	inactive
O=C(O)c1ccnc(-c2cc(C(=O)NCCc3ccccc3)ccn2)c1	inactive
COC(=O)[C@]1(C)CCC[C@@]2(C)C(=O)CC[C@H]3C(=O)C=C(CC[C@@H]21)C3O (stereo partly specified)	inactive
O=C(O)C[C@H]1CCC(=O)[C@@H]1C/C=C\CCO	inactive
C[C@H]1[C@@H](O)[C@H](O)C2[C@]3(C)C([C@@H](O)[C@H]4OC(=O)[C@@H]1[C@@]24C)[C@](C)(O)C=C[C@H]3O[C@@H]1O[C@H](CO)[C@@H](O)[C@H](O)[C@H]1O (stereo partly specified)	inactive
CC1=COC(OC2OC(CO)C(O)C(O)C2O)C2C(CO)CC(OC(=O)/C=C/c3ccc(O)cc3)C12 (stereo unspecified)	inactive
COc1cc(/C=C/C(=O)O[C@@H]2C[C@](O)(C(=O)O)C[C@@H](O)[C@H]2O)ccc1O	inactive
COC(=O)c1ccc(OC)cc1O[C@@H]1O[C@H](CO[C@@H]2OC[C@@H](O)[C@H](O)[C@H]2O)[C@@H](O)[C@H](O)[C@H]1O	inactive
